Sampled rows, rich in hits. Any-hit rate of the full collection: about 10%.
FLuc inh: blocks purified firefly luciferase enzyme activity. Potency, µM (series often up to 115 µM), most hits filed as inhibitors. 76,000 tested, 2.5% active. AID 1347043. purified P. pyralis luciferase, luminescence, biochemical. P08659; also: nearly all actives have a fitted effect of over 65% in size
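Purified 10nM P. pyralis luciferase with 10uM D-luciferin and 10uM ATP in 50mM Tris acetate pH 7.5, 10mM Mg acetate, 0.01% Tween-20, 0.05% BSA. qHTS titration; luminescence read by CCD imager.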
HEK cytotox: kills HEK 293 cells; HEK 293 viability, ATP luminescence (CellTiter-Glo), 48-72 h; Potency, µM (doses to about 115 µM), usual class: inhibitors; 94,000 tested, 6.6% active; also: nearly all actives have a fitted effect of over 60% in size
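ATP-coupled CellTiter-Glo luminescence served as viability read-out, recorded 10 min after reagent addition at room temperature. HEK 293 cells, 250 cells/well, had been incubated with pintool-transferred compound for 48 or 72 hr at 37 degree Celsius.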
NIH3T3 tox: NIH 3T3 cell cytotoxicity. NIH 3T3 viability, CellTiter-Glo ATP luminescence, 48-72 h. Potency, µM (top dose mostly 96.7 µM), most hits filed as inhibitors. 94,000 tested, 4.3% active. AID 1345082; also: nearly all actives have a fitted effect of over 55% in size
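NIH 3T3 cells at 400 cells/well received 23 nL of compound by pintool and were incubated 48 or 72 h at 37 °C. Viability was read as ATP-coupled CellTiter-Glo luminescence.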
GPT2 inh: blocks human glutamate pyruvate transaminase 2; Q8TD30; Recombinant GPT2, coupled pyruvate oxidase/HRP Amplex Red fluorescence; Potency, µM (series often up to 57.7 µM), hits mostly inhibitors; 100,000 tested, 0.25% active; AID 1671188; also: nearly all actives have a fitted effect of over 60% in size
Target sequence (Q8TD30 whole entry, looked up): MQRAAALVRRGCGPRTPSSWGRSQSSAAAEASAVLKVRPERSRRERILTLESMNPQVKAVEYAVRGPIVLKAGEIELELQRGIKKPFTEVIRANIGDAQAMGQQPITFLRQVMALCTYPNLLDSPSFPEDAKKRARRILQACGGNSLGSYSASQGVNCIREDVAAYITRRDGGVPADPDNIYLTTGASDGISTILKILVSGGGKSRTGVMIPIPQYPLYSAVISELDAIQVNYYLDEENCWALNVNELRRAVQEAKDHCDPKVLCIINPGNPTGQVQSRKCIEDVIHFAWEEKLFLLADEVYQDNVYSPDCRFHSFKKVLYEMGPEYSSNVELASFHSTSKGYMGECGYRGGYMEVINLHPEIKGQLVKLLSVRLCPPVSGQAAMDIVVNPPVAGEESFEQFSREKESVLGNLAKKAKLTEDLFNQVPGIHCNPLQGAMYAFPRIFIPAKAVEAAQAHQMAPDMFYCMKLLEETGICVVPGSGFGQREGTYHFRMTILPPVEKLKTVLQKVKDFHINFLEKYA
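Fluorescence read-out: pyruvate from GPT2 turnover coupled to pyruvate oxidase, HRP and Amplex Red (0.2mM ThPP, 0.2U/mL PO and HRP, 50uM Amplex final). Substrates 250uM a-KG, 2mM L-alanine; enzyme 10ng/uL; 30 min RT.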
hNpr1 antagonist: antagonists of human natriuretic peptide receptor Npr1; P16066; HEK293 hNpr1 GloSensor cGMP, ANP-stimulated luminescence; Potency, µM (highest dose often 46.3 µM), actives largely listed as inhibitors; 76,000 tested, 1.6% active; calls by dose curve; also: nearly all actives have a fitted effect of over 60% in size
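Compound pre-incubated 30 min at room temperature on GloSensor-loaded HEK293 cells stably carrying hNpr1 and the pGS-40F cGMP biosensor. Stimulation uses hNppA at 0.1 nM final; luminescence is taken at baseline and 20 min post-agonist.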
Each line names hits and unclear results; the compound was inactive in the other large screens. Unless noted, calls follow the shape of the dose curve; as a rule, active = well fitted curve in the direction sought with a large enough effect; inconclusive = small, poorly fitted or top-dose-only effect, or another doubt; inactive = no such curve, though single readings can be large; an effect the other way counts as inactive or inconclusive.

Oc1ccccc1CNC1(Cc2cc(-c3ccc(F)cc3)on2)COC1	HEK cytotox 100µM, NIH3T3 tox inconclusive, hNpr1 antagonist inconclusive
Cc1noc(C)c1-c1cc2cc(C(C)C)oc2c(N(C)CCN(C)C)n1	HEK cytotox 35µM, NIH3T3 tox 25µM, GPT2 inh inconclusive
O=C(CC1CC1)N1CCC(Oc2cnc3c(ccn3-c3cncnc3)c2)CC1	HEK cytotox inconclusive, NIH3T3 tox inconclusive
Cc1ccc(NC(=O)c2ccc3c(c2)N(C)C2CCCN2C3=O)cc1 (stereo not given)	FLuc inh 22µM
Cc1oc(-c2cccc(F)c2F)nc1CN(C)Cc1ccc(C(F)(F)F)cc1	none
COc1ccc(NC(=O)[C@@H]2C[C@H](c3ccc(F)cc3)N(Cc3ccccc3Cl)C2)cn1	HEK cytotox 28µM, NIH3T3 tox 22µM
O=C1CN(C(=O)c2csc3nc(-c4ccc(C(F)(F)F)cc4)cn23)CCCN1	FLuc inh 7.9µM, HEK cytotox 45µM, NIH3T3 tox inconclusive, hNpr1 antagonist inconclusive
CC1=C[C@@H](CNC(=O)CCC(=O)O)[C@H](C(C)C)C[C@H]1CC(=O)N1CCN(c2ccccn2)CC1	GPT2 inh inconclusive
COc1ccccc1OCCNC(=O)c1ccc2c(c1)C(O)CCCCCN2C (stereo not given)	HEK cytotox inconclusive, NIH3T3 tox inconclusive
Cn1c(Cn2cccn2)nnc1C1CC(NC(=O)CCN2CCCO2)C1 (stereo not given)	none
COCCN1Cc2[nH]nc(-c3ccc(OC)c(F)c3)c2CC1=O	NIH3T3 tox 79µM
CC(=O)Nc1cccc(C(=O)NC2CCCN(c3cc(-c4ccc(F)cc4)[nH]n3)C2)c1 (stereo not given)	FLuc inh inconclusive, HEK cytotox inconclusive, GPT2 inh inconclusive
O=C(Nc1cnc(-c2ccc(Cl)cc2)nc1)c1ccccc1F	FLuc inh 0.79µM
CN1c2cc(C(=O)Nc3ccc(C(F)(F)F)cc3)ccc2C(=O)N2CCCCCC21 (stereo not given)	FLuc inh inconclusive, HEK cytotox inconclusive, NIH3T3 tox inconclusive
FC(F)(F)Oc1ccc(Nc2cnc3ccc(N4CCOCC4)nn23)cc1	HEK cytotox 50.1µM, NIH3T3 tox inconclusive
Cc1nn(C)c(C)c1CNC(=O)C1CC(=O)N(c2n[nH]c3cccc(F)c23)C1 (stereo not given)	none
CCCNC(=O)N1CCOC[C@H](Oc2ccccc2)C1	none
Cc1cccc(C(=O)N2CCCCCC2c2nnc(-c3ccccc3)o2)c1 (stereo not given)	HEK cytotox inconclusive, NIH3T3 tox inconclusive
O=C1NC2(CCCN(CC3CC3)C2)Oc2ccccc21 (stereo not given)	none
CCc1nc2c(c(-c3ccc(O)cc3)n1)CCN(Cc1ccc(C(F)(F)F)cc1)CC2	HEK cytotox 45µM, NIH3T3 tox inconclusive, GPT2 inh inconclusive, hNpr1 antagonist inconclusive
COc1ccc(-c2nc(-c3ccccc3)nc3c2CN(C(=O)c2ccc(C(F)(F)F)cc2)CC3)cc1	HEK cytotox inconclusive
CC(=O)N1CCCC1c1nc(C2CN(Cc3cc(F)c(F)cc3F)C2)no1 (stereo not given)	HEK cytotox inconclusive
C=CCNC(=O)N[C@H]1CCN2C(=O)c3cc(Br)ccc3NC(=O)[C@@H]2C1	HEK cytotox inconclusive
Cc1ccc(-c2c(C(=O)NCCCc3ccccc3)nc3sccn23)cc1	HEK cytotox 18µM, NIH3T3 tox 28µM (no result: FLuc inh, hNpr1 antagonist)
O=C(NC1CCCN(c2cc(-c3ccc(F)cc3)[nH]n2)C1)c1ccc(Br)o1 (stereo not given)	FLuc inh inconclusive, HEK cytotox 32µM, NIH3T3 tox inconclusive
O=C(O)c1ccc(C2CCCN(C(=O)CCN3CCOCC3)C2)cc1 (stereo not given)	none

Screens from PubChem BioAssay.
